Results published in the supplement of paper PMC10849652.
Targets with a hit are over-represented here; the source holds about 7,900 in all. About 0.6% of all pairs of compound and target were hits. A number with no mark means an inactive call.

What was measured:
Assay in all cases: log2 fold change, soluble protein after heating vs DMSO (PISA); higher = thermal stabilisation; K562 cells, 10 uM, 30 min; active = over 0.2 and 3.5 SD of the protein, either way, in both replicates (recomputed)
[1] = compound: C1COCCN1CCN2C3=CC=CC=C3N=C2NC(=O)C4=CC(=CC=C4)[N+](=O)[O-] [IRAK-1-4 Inhibitor I]
Procedure, shortened: (§1)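 Values are thermal stability changes relative to control samples and are taken from duplicates. They are stated as log2 fold changes. Before quantification by TMTpro 16plex LC-MS/MS with equalised channel sums, K562 cells at 2×10^6 cells/mL were treated with 10 μM compound for 30 min, heated in aliquots for 3 min across 48°C-58°C, pooled, extracted in PBS with 0.5% NP-40 at 4°C, and centrifuged at 21,000xg for 90 min to give the soluble supernatant.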

[2] = compound: C=CC(=O)N1CCC[C@@H](n2nc(-c3ccc(Oc4ccccc4)cc3)c3c(N)ncnc32)C1 [ibrutinib]
Procedure, shortened: as §1

[3] = compound: CC(=O)c1cnc2ccc(-c3cc(Cl)c(O)c(Cl)c3)nc2c1N[C@H]1CC[C@H](CN(C)C)CC1
Procedure, shortened: as §1

[4] = compound: CC(C)(C)Cn1c(N)nc2ccc(-c3[nH]c(C(C)(C)C)nc3-c3ccc(F)cc3)nc21 [ralimetinib]
Procedure, shortened: as §1

[5] = compound: CC(C)(O)CC(=O)NCCn1ccc2ncnc(Nc3ccc(Oc4cccc(C(F)(F)F)c4)c(Cl)c3)c21
Procedure, shortened: as §1

[6] = compound: CC(C)C1=C2N=C(C=C(N2N=C1)NCC3=CC=CC=C3)NCCCCCCN
Procedure, shortened: as §1

[7] = compound: CC(C)C[C@@H](C=O)NC(=O)[C@H](CC(C)C)NC(=O)[C@H](CC(C)C)NC(=O)OCc1ccccc1
Procedure, shortened: as §1

[8] = compound: CC(C)N(C[C@H]1O[C@@H](n2cnc3c(N)ncnc32)[C@H](O)[C@@H]1O)[C@H]1C[C@@H](CCc2nc3cc(C(C)(C)C)ccc3[nH]2)C1 [pinometostat]
Procedure, shortened: as §1

[9] = compound: CC1=C(C(CC(=O)N1)C2=CC=C(C=C2)C(F)(F)F)C(=O)NC3=C(C=C4C(=C3)C=NN4)F
Procedure, shortened: as §1

[10] = compound: CC1=C(C2=C(C=C1)C(=O)C3=CC=CC=C3N2CCCN)C
Procedure, shortened: as §1

Sequence of UniProt Q15021 (Q15021 whole entry, looked up): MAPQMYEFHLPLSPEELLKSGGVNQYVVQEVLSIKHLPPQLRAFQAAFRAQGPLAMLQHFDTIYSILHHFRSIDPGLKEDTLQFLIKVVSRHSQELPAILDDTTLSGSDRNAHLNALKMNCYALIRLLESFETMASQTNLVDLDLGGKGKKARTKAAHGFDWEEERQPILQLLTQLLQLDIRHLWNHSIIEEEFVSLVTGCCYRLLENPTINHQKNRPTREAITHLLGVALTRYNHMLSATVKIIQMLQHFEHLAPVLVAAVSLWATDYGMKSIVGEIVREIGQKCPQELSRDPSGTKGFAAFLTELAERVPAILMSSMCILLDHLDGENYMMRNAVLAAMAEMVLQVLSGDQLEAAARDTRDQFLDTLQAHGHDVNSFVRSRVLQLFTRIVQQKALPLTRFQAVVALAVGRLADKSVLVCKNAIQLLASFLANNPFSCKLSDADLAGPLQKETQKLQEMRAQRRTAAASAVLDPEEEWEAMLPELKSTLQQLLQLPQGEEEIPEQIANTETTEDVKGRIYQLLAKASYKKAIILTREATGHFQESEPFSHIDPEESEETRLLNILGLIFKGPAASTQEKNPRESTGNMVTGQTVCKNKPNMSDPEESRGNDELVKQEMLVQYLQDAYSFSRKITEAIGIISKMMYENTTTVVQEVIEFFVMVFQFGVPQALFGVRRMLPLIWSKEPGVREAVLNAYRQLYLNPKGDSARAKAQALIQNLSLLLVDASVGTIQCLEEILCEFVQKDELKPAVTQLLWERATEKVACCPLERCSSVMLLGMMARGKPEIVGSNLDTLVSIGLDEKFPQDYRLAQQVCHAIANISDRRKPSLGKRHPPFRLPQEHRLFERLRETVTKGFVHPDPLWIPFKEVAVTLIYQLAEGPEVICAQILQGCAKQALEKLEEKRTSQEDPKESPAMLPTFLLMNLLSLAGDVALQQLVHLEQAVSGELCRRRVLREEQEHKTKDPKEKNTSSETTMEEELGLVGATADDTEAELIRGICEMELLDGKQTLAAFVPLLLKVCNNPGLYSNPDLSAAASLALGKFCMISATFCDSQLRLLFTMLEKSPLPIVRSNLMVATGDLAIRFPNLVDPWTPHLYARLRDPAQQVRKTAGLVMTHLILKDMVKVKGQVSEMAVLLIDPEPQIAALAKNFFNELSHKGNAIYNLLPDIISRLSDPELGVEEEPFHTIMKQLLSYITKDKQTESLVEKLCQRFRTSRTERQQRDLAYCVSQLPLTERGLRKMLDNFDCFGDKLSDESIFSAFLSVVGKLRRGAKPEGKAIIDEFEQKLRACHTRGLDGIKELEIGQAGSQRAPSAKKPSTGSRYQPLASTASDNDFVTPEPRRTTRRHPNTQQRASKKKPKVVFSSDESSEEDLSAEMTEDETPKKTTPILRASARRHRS
Sequence of UniProt Q9Y2I1 (Q9Y2I1 whole entry, looked up): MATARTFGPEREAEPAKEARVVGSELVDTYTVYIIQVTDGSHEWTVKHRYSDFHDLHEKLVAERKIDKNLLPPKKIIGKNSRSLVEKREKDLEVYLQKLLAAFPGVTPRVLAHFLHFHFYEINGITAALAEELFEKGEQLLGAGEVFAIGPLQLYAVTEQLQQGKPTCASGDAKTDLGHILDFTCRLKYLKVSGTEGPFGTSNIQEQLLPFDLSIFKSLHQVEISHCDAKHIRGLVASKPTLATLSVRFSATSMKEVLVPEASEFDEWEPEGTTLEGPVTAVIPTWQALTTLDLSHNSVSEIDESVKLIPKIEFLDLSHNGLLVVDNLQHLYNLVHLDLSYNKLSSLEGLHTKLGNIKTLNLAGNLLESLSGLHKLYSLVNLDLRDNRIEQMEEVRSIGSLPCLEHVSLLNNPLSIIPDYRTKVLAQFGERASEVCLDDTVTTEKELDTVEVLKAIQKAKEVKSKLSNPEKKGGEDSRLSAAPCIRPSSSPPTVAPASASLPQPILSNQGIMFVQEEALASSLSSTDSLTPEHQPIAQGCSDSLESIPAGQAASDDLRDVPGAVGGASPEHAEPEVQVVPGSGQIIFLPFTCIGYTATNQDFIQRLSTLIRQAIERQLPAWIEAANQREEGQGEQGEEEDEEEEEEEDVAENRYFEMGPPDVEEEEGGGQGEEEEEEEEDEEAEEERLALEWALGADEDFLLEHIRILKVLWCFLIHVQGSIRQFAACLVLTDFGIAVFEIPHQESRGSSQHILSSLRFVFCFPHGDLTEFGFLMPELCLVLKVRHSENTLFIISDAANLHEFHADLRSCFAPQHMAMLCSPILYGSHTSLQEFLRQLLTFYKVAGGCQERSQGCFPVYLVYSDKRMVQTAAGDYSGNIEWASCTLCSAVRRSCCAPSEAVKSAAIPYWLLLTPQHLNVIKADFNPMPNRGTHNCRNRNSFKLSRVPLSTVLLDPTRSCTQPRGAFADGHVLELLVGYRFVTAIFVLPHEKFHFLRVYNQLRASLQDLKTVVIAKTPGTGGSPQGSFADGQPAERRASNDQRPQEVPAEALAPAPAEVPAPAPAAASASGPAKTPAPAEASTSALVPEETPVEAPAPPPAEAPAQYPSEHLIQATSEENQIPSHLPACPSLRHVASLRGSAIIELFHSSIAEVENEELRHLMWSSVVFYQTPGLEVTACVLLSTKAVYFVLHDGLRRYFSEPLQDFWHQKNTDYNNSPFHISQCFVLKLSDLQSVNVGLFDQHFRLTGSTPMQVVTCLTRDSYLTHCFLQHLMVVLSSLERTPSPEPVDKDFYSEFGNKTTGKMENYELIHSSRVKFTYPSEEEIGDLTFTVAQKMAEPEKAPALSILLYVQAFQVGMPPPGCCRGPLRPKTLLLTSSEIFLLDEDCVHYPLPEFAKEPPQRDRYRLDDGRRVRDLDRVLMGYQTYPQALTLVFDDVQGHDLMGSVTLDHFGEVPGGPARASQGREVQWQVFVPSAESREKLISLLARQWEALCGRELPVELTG
Sequence of UniProt Q15003 (Q15003 whole entry, looked up): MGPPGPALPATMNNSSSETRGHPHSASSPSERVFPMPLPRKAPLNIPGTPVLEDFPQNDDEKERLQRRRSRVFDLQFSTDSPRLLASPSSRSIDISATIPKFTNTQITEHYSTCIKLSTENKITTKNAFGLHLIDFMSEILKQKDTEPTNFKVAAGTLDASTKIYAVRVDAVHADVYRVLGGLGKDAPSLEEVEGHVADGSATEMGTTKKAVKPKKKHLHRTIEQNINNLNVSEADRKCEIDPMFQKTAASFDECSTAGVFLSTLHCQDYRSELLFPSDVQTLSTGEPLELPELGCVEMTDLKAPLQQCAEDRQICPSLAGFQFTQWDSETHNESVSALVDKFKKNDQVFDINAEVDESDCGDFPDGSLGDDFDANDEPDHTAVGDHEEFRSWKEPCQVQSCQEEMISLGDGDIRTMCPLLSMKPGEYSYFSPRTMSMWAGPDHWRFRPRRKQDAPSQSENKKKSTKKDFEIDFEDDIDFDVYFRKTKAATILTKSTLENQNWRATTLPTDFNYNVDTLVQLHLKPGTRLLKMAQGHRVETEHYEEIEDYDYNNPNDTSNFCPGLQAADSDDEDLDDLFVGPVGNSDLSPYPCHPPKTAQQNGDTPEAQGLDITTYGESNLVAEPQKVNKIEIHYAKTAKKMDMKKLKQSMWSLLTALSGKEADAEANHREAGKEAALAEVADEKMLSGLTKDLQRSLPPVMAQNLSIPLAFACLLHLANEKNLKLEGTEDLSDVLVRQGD
Sequence of UniProt P19338 (P19338 whole entry, looked up): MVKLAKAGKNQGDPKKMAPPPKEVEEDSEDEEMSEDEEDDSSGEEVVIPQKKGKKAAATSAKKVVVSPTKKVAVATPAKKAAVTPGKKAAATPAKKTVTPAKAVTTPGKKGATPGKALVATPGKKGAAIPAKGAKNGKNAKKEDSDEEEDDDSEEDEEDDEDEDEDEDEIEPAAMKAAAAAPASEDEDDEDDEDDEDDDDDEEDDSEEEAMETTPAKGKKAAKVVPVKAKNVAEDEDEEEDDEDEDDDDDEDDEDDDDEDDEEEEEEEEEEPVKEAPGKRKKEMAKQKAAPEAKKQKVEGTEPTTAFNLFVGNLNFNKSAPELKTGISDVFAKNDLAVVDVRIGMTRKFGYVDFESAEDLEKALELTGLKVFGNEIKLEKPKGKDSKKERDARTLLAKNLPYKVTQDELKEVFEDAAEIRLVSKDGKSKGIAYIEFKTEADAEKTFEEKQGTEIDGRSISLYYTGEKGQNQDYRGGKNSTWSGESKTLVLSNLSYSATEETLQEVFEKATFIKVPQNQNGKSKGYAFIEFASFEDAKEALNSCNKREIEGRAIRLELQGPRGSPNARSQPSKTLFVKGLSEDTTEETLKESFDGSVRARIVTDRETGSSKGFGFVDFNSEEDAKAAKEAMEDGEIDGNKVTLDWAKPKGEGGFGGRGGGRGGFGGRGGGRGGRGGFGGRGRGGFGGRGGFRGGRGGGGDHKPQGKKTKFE
Sequence of UniProt O43809 (O43809 whole entry, looked up): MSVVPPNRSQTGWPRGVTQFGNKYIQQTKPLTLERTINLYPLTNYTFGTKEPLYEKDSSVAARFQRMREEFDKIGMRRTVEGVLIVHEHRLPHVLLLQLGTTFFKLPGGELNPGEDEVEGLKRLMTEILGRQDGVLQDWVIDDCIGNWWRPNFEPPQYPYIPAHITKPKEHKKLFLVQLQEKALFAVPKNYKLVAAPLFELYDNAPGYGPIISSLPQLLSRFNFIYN
Sequence of UniProt O43181 (O43181 whole entry, looked up): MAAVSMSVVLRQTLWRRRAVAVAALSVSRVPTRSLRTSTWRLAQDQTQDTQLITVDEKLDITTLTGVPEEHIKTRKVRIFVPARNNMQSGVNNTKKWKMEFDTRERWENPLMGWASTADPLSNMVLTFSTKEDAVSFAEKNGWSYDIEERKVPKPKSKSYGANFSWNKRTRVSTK
Sequence of UniProt P56556 (P56556 whole entry, looked up): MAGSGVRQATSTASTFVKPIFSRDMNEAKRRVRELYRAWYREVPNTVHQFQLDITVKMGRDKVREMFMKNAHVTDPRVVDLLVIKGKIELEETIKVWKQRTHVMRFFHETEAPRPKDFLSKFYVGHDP
Sequence of UniProt Q86WQ0 (Q86WQ0 whole entry, looked up): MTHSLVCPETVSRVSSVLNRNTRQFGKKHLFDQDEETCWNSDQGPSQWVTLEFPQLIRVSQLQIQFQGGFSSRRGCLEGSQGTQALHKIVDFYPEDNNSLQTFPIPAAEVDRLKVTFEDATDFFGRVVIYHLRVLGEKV

Row | Target | log2 fold change [1] | log2 fold change [2] | log2 fold change [3] | log2 fold change [4] | log2 fold change [5] | log2 fold change [6] | log2 fold change [7] | log2 fold change [8] | log2 fold change [9] | log2 fold change [10]
1 | NUDT16 (UniProt Q96DE0) | 0.049 | 0.03 | 0.022 | -0.039 | 0.005 | 0.066 | -0.001 | -0.001 | 0.017 | 0.004
2 | MT-ND4 (UniProt P03905) | -0.005 | -0.092 | -0.236 | -0.06 | -0.094 | -0.124 | -0.054 | -0.135 | -0.065 | 0.056
3 | NPEPPS (UniProt P55786) | 0.039 | 0 | -0.013 | 0.021 | -0.117 | 0.254 (active) | -0.035 | -0.026 | -0.01 | 0.045
4 | NNT (UniProt Q13423) | 0.013 | -0.018 | -0.016 | -0.099 | -0.056 | 0.016 | -0.053 | -0.029 | -0.022 | 0.037
5 | NUP160 (UniProt Q12769) | -0.03 | -0.041 | -0.13 | -0.002 | -0.032 | -0.137 | -0.01 | 0.058 | 0.001 | -0.012
6 | MOV10 (UniProt Q9HCE1) | -0.135 | 0.002 | 0.069 | 0.12 | 0.082 | 0.02 | 0.033 | 0.163 | -0.052 | -0.305
7 | NA, A0A0B4J2A0 | 0.014 | -0.015 | -0.072 | -0.023 | -0.105 | 0.044 | 0.031 | 0.018 | 0.051 | 0.107
8 | NCAPH (UniProt Q15003) | -0.124 | -0.045 | 0.097 | 0.007 | -0.094 | -0.023 | 0.02 | 0.08 | 0.017 | -0.006
9 | NEU1 (UniProt Q99519) | -0.136 | -0.069 | -0.175 | 0.05 | 0.018 | -0.379 (active) | 0.166 | -0.021 | 0.049 | -0.131
10 | MRPS21 (UniProt P82921) | -0.143 | 0.029 | 0.172 | -0.038 | -0.069 | 0.063 | 0.063 | 0.052 | -0.091 | -0.207
11 | NR2C2AP isoform 2 (UniProt Q86WQ0) | -0.126 | -0.003 | -0.062 | -0.056 | 0.012 | 0.01 | -0.026 | -0.073 | 0.057 | 0.063
12 | NISCH (UniProt Q9Y2I1) | 0.053 | 0 | -0.037 | 0.02 | 0.007 | -0.429 | 0.028 | 0.047 | 0.018 | 0.004
13 | NUP210 (UniProt Q8TEM1) | 0.005 | -0.025 | -0.038 | -0.069 | -0.176 | -0.52 (active) | -0.007 | 0.001 | 0.026 | 0.047
14 | MRPS5 (UniProt P82675) | -0.071 | 0.057 | -0.019 | 0 | -0.088 | -0.083 | 0.078 | 0.056 | -0.112 | -0.207
15 | MRPS17 (UniProt Q9Y2R5) | -0.192 | 0.06 | -0.029 | 0.032 | -0.054 | 0.014 | 0.025 | -0.027 | -0.049 | -0.2
16 | MRPS6 (UniProt P82932) | -0.193 | -0.007 | -0.079 | 0.012 | -0.158 | -0.003 | -0.009 | -0.007 | 0.003 | -0.139
17 | NCL (UniProt P19338) | -0.144 | 0.034 | 0.118 | 0.166 | 0.119 | 0.07 | 0.121 | 0.4 | 0.039 | -0.891 (active)
18 | NCAPD2 (UniProt Q15021) | -0.101 | -0.067 | 0.097 | 0.048 | -0.151 | -0.208 | 0.054 | 0.039 | -0.012 | -0.036
19 | NDUFS4 (UniProt O43181) | 0.076 | 0.029 | 0.062 | 0.015 | 0.022 | 0.007 | 0.274 (active) | 0.013 | 0.046 | -0.193
20 | NDUFA6 (UniProt P56556) | -0.004 | -0.031 | -0.092 | -0.046 | -0.214 | -0.05 | -0.045 | -0.083 | -0.03 | 0.175
21 | NUP85 (UniProt Q9BW27) | -0.011 | -0.027 | -0.058 | -0.036 | -0.013 | -0.048 | -0.026 | -0.033 | 0.04 | 0.015
22 | NEDD4L (UniProt Q96PU5) | 0.026 | -0.002 | -0.014 | -0.293 (active) | -0.01 | -0.107 | -0.059 | 0.027 | -0.017 | -0.084
23 | MRPS22 (UniProt P82650) | -0.027 | 0.051 | -0.02 | 0.017 | -0.102 | -0.11 | 0.04 | 0.007 | -0.013 | -0.175
24 | MRPS9 (UniProt P82933) | -0.061 | 0.024 | -0.022 | -0.023 | 0.001 | -0.059 | 0.07 | 0.018 | -0.048 | -0.243 (active)
25 | MORC3 (UniProt Q14149) | 0.021 | -0.047 | 0.023 | -0.024 | -0.122 | -0.051 | 0.002 | -0.026 | -0.039 | 0.595 (active)
26 | NRF1 isoform 4 (UniProt Q16656) | -0.014 | -0.007 | -0.059 | 0.024 | 0.082 | -0.125 | -0.025 | -0.004 | -0.037 | -0.419 (active)
27 | NUDT21 (UniProt O43809) | -0.057 | 0.014 | -0.33 (active) | -0.022 | 0.077 | 0.066 | 0.034 | -0.022 | -0.005 | 0.246 (active)
